{
  "source": "paper PMC12864922",
  "about": "“TDP-43 directly inhibits mRNA accumulation in neurites through modulation of mRNA stability”",
  "binders": {"B1": {"name": "ENSMUSG00000031028.589|Tub (ssRNA)", "RNA": "GGGAGUUCUACAGUCCGACGAUCGCUUCGAUAUCCGCAUGCUAUUUCUUUCAGUUUAUGGCCACCUGCCCAAAUUGACUUCCAGCUUACAAUCUUCUGUCAUUUCAAGAUCGUAAGAAGUACUGGGAUGGGUUUGAGUUUUCAGCACAGAGGCGAGUUGAUCUAGGAGCAUACAACUGUACUGAGCAGCUAGAGCAUUUGAGCAACCCAUGUAAUCUUUGUGUUUCCCUCCCUGUAAGAAGGCCUGUCAGAGCUUGCUGUAGGAGUUAGGGUAAAUGAAAGUUAGUCCUGGCUCUCAUCACCACUCUUGCGGUCGCACUAGUGUGGAAUUCUCGGGUGUCAAGG"}, "B2": {"name": "ENSMUSG00000004113.44|Cacna1b (ssRNA)", "RNA": "GGGAGUUCUACAGUCCGACGAUCGCUUCGAUAUCCGCAUGCUAUCCGCCGUGUACCCAAUGGCUAUCACUGCACUUUGGGACUCAGCACUGGCGUCCGGGCGCGGCACAGCUACCACCACCCCGAUCAGGACCACUGGUGCUAGCUGCACCACGACCACCCAUGUACCAGCUCCAUGGGUGAGGGUUCCAGUUGAUGAGUUUUAUCAUCCGCUCUGGGCUGUGGGGUCACAGCCCUGGGAGGAGGGCCCUCACAUCUCGGCCUCUGUGGUGGAGGCUCCUGCUUCCCUCCCUCCCUCCCUUUUCUCUUGCGGUCGCACUAGUGUGGAAUUCUCGGGUGUCAAGG"}, "B3": {"name": "ENSMUSG00000031028.188|Tub (ssRNA)", "RNA": "GGGAGUUCUACAGUCCGACGAUCGCUUCGAUAUCCGCAUGCUAUUAAUGGCAGAGUUGAGAACCUCAAAUUCUUUUGUUCCUACUGUUGCCCAGAAACUAGACUCUCUGACCUGCUAGGGUCUAUUCUGCAUGUCCUUUCUCUUCCCAGUUCCAGAGAUGAAACCCCUCCGAGUUAAUGUAUAAGGUUGGAAACCUUUCAGUAGGGAAUCAGGCAGUUCCCUGUUGAAAGUUGUCUGAGUUUUUGCACACCAUUCUGAUCUGAUGUGGCCUGUGCCUGGCUCCUCUAUGAGGACUUCGAGCUGCUCUUGCGGUCGCACUAGUGUGGAAUUCUCGGGUGUCAAGG"}, "B4": {"name": "ENSMUSG00000029028.242|Lrrc47 (ssRNA)", "RNA": "GGGAGUUCUACAGUCCGACGAUCGCUUCGAUAUCCGCAUGCUAGUCAGAACUAGUGAAGCUCCAGGCUCCUCGUGGCAGACCCUGGACAACGCUGGUAGCUGUUCUCCAUGAGACACGGCUGCUCACAGGUCCCUUUGAGUGGCUGUGGCAAGUACUCACCUACUAAGUGUUUAGGGUGGAGCUAUCCUGUGCUCACCCUGUCUCCCCCCAGUUCCUGCUGUUCCCUCCAGCCCAGCCCAGCCCAGGUGUGAGAUUCAUUGAGAUUUUUGAAACUGUUUUUACAGAUUCAAGCAGAACGCCUCCUCUUGCGGUCGCACUAGUGUGGAAUUCUCGGGUGUCAAGG"}, "B5": {"name": "ENSMUSG00000058297.76|Spock2 (ssRNA)", "RNA": "GGGAGUUCUACAGUCCGACGAUCGCUUCGAUAUCCGCAUGCUACUGAUCCUGCCCCUCAGCCCAACACCUGGAAUCCCUGCCCUGCCUAAUCAGCCCUACCCCAUCCUGCCUUUCUUCCUUCCUCUUCUGAGGCCAGGGAGAGGGAGGGAGGGCAGGCAGCUGAAAGCUGAGCGUCCUCCCCAAAUUGGGCUGAUUUGAUAUGAAAGCCCCACCACGGUCUUGUGGUGAUGAGGCAGGACCUGUACACACAGCAAGGCUUACUAUCCGUCUCCUGACAUCCGAAGAGCUCGUCGCAGGUGUGUCUCUUGCGGUCGCACUAGUGUGGAAUUCUCGGGUGUCAAGG"}, "B6": {"name": "ENSMUSG00000061578.198|Ksr2 (ssRNA)", "RNA": "GGGAGUUCUACAGUCCGACGAUCGCUUCGAUAUCCGCAUGCUAGGCACAGAGUGAAUGGGAAGGAGAGCCCUGAGGUCACUGGUCCACAUGCCCAAAGCCAUGCCCCCCAGUGAUCAGACCUGACACAAGAGGCAAAGCUGUCCCUAAGCAGAGAAUUAGCAGGGUUAGCCAGACAGCAAAAUCCAUGUAAACAUACAAAACCACCCCCCCUUUUUGAGUGGCCCUAUUGGAUGUACACACUAGGACCAAGCACGGGUCCAAAGCAGGAAGACUGAUUGACAGUAGUCACACUUCUAGAGAGACUCUUGCGGUCGCACUAGUGUGGAAUUCUCGGGUGUCAAGG"}, "B7": {"name": "ENSMUSG00000022095.7|Fam160b2|99:103 (ssRNA)", "RNA": "GGGAGUUCUACAGUCCGACGAUCGCUUCGAUAUCCGCAUGCUAGUCAAGUUUCCCCCACACGGUCCUUACCUGAACUUCUCUCCACCUCCAGAAGGGCAAGUCUGAGCCAGGAGCAUGACGGGUGGGGGAAGAUUCCUGCCACACAACUUCUGCCCACGGGCAGUCUCCUGCCUGGCCAUGCUGCCACUCUGUCCUCCAUGCCGGGGACUUCAGCUGCAGGACACCUCACCUGUUGACCCCACGAGCUGAGGUUUCAAGGAGGUGCUGGCUCCUAAGGCAGUGGUAUUCUUGGAGCCUUUUAGCUCUUGCGGUCGCACUAGUGUGGAAUUCUCGGGUGUCAAGG"}, "B8": {"name": "ENSMUSG00000004113.285|Cacna1b (ssRNA)", "RNA": "GGGAGUUCUACAGUCCGACGAUCGCUUCGAUAUCCGCAUGCUAUGGCUGCUUUGCAAAGGGAAAACCCAUGCUCAGGAAGGUGUUCAGUGUGCACAGAUAGCUGGGAGGCCACGAGAGAAAGGUUGCACACAGACAGGCAGGCACUCCUUGGUGUGGUCUCUCUGUUUUGAAACUUCUGAUGACUUCUUGGUGGCUUGUUGUCUUCUACCCCAUGUUUCUCACAGGAUCUGUGUGUGUGUGUGUGUGUGUGUGUGUGUGUGUGUGUGUGUGUGUUAGCAUGUGUGUAUUAGCGUGUGUGAGUGCUCUUGCGGUCGCACUAGUGUGGAAUUCUCGGGUGUCAAGG"}, "B9": {"name": "ENSMUSG00000004113.287|Cacna1b (ssRNA)", "RNA": "GGGAGUUCUACAGUCCGACGAUCGCUUCGAUAUCCGCAUGCUAAAAGGGAAAACCCAUGCUCAGGAAGGUGUUCAGUGUGCACAGAUAGCUGGGAGGCCACGAGAGAAAGGUUGCACACAGACAGGCAGGCACUCCUUGGUGUGGUCUCUCUGUUUUGAAACUUCUGAUGACUUCUUGGUGGCUUGUUGUCUUCUACCCCAUGUUUCUCACAGGAUCUGUGUGUGUGUGUGUGUGUGUGUGUGUGUGUGUGUGUGUGUGUGUUAGCAUGUGUGUAUUAGCGUGUGUGAGUGUGUGAGCAUGCACUCUUGCGGUCGCACUAGUGUGGAAUUCUCGGGUGUCAAGG"}, "B10": {"name": "ENSMUSG00000004113.289|Cacna1b (ssRNA)", "RNA": "GGGAGUUCUACAGUCCGACGAUCGCUUCGAUAUCCGCAUGCUACAUGCUCAGGAAGGUGUUCAGUGUGCACAGAUAGCUGGGAGGCCACGAGAGAAAGGUUGCACACAGACAGGCAGGCACUCCUUGGUGUGGUCUCUCUGUUUUGAAACUUCUGAUGACUUCUUGGUGGCUUGUUGUCUUCUACCCCAUGUUUCUCACAGGAUCUGUGUGUGUGUGUGUGUGUGUGUGUGUGUGUGUGUGUGUGUGUGUUAGCAUGUGUGUAUUAGCGUGUGUGAGUGUGUGAGCAUGCACGAGUCAUAGGACUCUUGCGGUCGCACUAGUGUGGAAUUCUCGGGUGUCAAGG"}, "B11": {"name": "ENSMUSG00000004113.286|Cacna1b (ssRNA)", "RNA": "GGGAGUUCUACAGUCCGACGAUCGCUUCGAUAUCCGCAUGCUACUUUGCAAAGGGAAAACCCAUGCUCAGGAAGGUGUUCAGUGUGCACAGAUAGCUGGGAGGCCACGAGAGAAAGGUUGCACACAGACAGGCAGGCACUCCUUGGUGUGGUCUCUCUGUUUUGAAACUUCUGAUGACUUCUUGGUGGCUUGUUGUCUUCUACCCCAUGUUUCUCACAGGAUCUGUGUGUGUGUGUGUGUGUGUGUGUGUGUGUGUGUGUGUGUGUGUUAGCAUGUGUGUAUUAGCGUGUGUGAGUGUGUGAGCUCUUGCGGUCGCACUAGUGUGGAAUUCUCGGGUGUCAAGG"}, "B12": {"name": "ENSMUSG00000004113.284|Cacna1b (ssRNA)", "RNA": "GGGAGUUCUACAGUCCGACGAUCGCUUCGAUAUCCGCAUGCUAACCUCAUGGCUGCUUUGCAAAGGGAAAACCCAUGCUCAGGAAGGUGUUCAGUGUGCACAGAUAGCUGGGAGGCCACGAGAGAAAGGUUGCACACAGACAGGCAGGCACUCCUUGGUGUGGUCUCUCUGUUUUGAAACUUCUGAUGACUUCUUGGUGGCUUGUUGUCUUCUACCCCAUGUUUCUCACAGGAUCUGUGUGUGUGUGUGUGUGUGUGUGUGUGUGUGUGUGUGUGUGUGUUAGCAUGUGUGUAUUAGCGUGUGCUCUUGCGGUCGCACUAGUGUGGAAUUCUCGGGUGUCAAGG"}, "B13": {"name": "ENSMUSG00000004113.288|Cacna1b (ssRNA)", "RNA": "GGGAGUUCUACAGUCCGACGAUCGCUUCGAUAUCCGCAUGCUAAAAACCCAUGCUCAGGAAGGUGUUCAGUGUGCACAGAUAGCUGGGAGGCCACGAGAGAAAGGUUGCACACAGACAGGCAGGCACUCCUUGGUGUGGUCUCUCUGUUUUGAAACUUCUGAUGACUUCUUGGUGGCUUGUUGUCUUCUACCCCAUGUUUCUCACAGGAUCUGUGUGUGUGUGUGUGUGUGUGUGUGUGUGUGUGUGUGUGUGUGUUAGCAUGUGUGUAUUAGCGUGUGUGAGUGUGUGAGCAUGCACGAGUCCUCUUGCGGUCGCACUAGUGUGGAAUUCUCGGGUGUCAAGG"}},
  "note": "In all, about 9,900 sequences were measured (“r (bound/input frequency ratio)”: median about 0.7, highest 2% from about 6.5 on). Many of the other results were omitted from the sample, so the highest values are more common in it than they were.",
  "data": [
    {"molecular_target": "TDP-43 (Homo sapiens, UniProt Q13148 1-414)", "sequence (Q13148 whole entry)": "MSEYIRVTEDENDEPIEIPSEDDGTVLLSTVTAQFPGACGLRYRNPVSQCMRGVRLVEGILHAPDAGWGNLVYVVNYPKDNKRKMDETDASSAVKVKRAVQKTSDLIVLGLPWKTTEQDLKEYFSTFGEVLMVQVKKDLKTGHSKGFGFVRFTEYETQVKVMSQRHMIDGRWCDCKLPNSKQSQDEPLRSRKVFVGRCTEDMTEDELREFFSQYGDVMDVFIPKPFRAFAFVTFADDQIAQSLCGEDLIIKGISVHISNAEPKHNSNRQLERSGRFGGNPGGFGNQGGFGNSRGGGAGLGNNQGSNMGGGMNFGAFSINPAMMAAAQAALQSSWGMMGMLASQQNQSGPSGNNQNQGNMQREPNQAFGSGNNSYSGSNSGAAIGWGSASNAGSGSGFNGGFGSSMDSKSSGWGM", "test": "RNA Bind-n-Seq with designed 260-mer pool; 25 mM Tris-HCl, 150 mM KCl, 3 mM MgCl2, BSA (printed 500 mg/mL), 20 units/mL SUPERase IN; pH not stated; 500 nM RNA pool, 1 h, 4 C; TDP-43 5, 50, 500 nM; high values mean tight binding", "conditions": "protein: recombinant; tags: SBP (GST cleaved off with PreScission; pGEX-GST-SBP)", "how_it_was_run": "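In 25 mM Tris-HCl, 150 mM KCl, 3 mM MgCl2, BSA and SUPERase IN, 500 nM of an in vitro-transcribed 260-nt 3′ UTR oligo pool was incubated for 1 h at 4 °C with SBP-tagged TDP-43 (5, 50 or 500 nM) captured on streptavidin beads. RNA remaining after washes was biotin-eluted, reverse transcribed, PCR-amplified and sequenced. Binding, R, is the bound-sample abundance of each oligo, normalized to mapped reads, divided by its abundance in input. Each duplicate used a separate, independent protein batch.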", "values": [
      {"binder": "B1", "binding signal": "0.299 R (bound/input frequency ratio)"},
      {"binder": "B2", "binding signal": "0.443 R (bound/input frequency ratio)"},
      {"binder": "B3", "binding signal": "1.12 R (bound/input frequency ratio)"},
      {"binder": "B4", "binding signal": "0.479 R (bound/input frequency ratio)"},
      {"binder": "B5", "binding signal": "0.827 R (bound/input frequency ratio)"},
      {"binder": "B6", "binding signal": "1.41 R (bound/input frequency ratio)"},
      {"binder": "B7", "binding signal": "0.238 R (bound/input frequency ratio)"},
      {"binder": "B8", "binding signal": "7.91 R (bound/input frequency ratio)"},
      {"binder": "B9", "binding signal": "5.32 R (bound/input frequency ratio)"},
      {"binder": "B10", "binding signal": "5.06 R (bound/input frequency ratio)"},
      {"binder": "B11", "binding signal": "6.11 R (bound/input frequency ratio)"},
      {"binder": "B12", "binding signal": "6.3 R (bound/input frequency ratio)"},
      {"binder": "B13", "binding signal": "7.06 R (bound/input frequency ratio)"}
    ]}
  ]
}
